51 compounds from PubChem BioAssay AID651550 (National Center for Advancing Translational Sciences (NCATS), 2012) can be followed below.

Molecules are shown by their SMILES. Among all 360,000 compounds or so, about 1,100 (0.31%) were called active. The entries come from a sample that favours actives as a whole. Unmarked numbers belong to inactive results. No stated cut-off is given here; in the data, active means activity change below about -80%; inconclusive means mostly about -51% to -80%; inactive means weaker than that.
On the % scale 0 is the no-effect control and ±100 the full control effect.

In the assay the target is RAC-alpha serine/threonine-protein kinase (Homo sapiens) (UniProt P31749). Briefly: HTS Assay for Inhibitors of Akt Phophorylation: Primary Screen. The note with it: Neuro2A IGF-stimulated pAkt S473 HTRF, 20 min; at 50 µM, active compounds read low. The source says: The serine/threonine protein kinase Akt (protein kinase B) regulates various cellular processes, including cell survival, growth, proliferation, migration and differentiation. It has been well established that Akt is activated through two essential steps involving membrane translocation and phosphorylation. Cytosolic Akt is recruited to the plasma membrane via the interaction between the PH domain and membrane PIP3 produced by phosphoinositide-3 kinase (PI3K) upon growth factor receptor stimulation. The membrane-Akt interaction results in conformational changes of Akt, enabling its activation through phosphorylation at T308 in the kinase domain and at S473 in the C-terminal hydrophobic motif by PDK1 and mTOR-rictor complex (mTORC2), respectively. […] These findings indicate that S473 phosphorylation, as an important modulator of Akt activation, may be a valuable drug target for cell growth, survival, proliferation and differentiation. These inhibitors also may have significant therapeutic potential with fewer side effects, especially for the conditions involving hyperactive Akt signaling, such as cancer and Alzheimer's disease.
To this end, a miniaturized assay was developed to be screened against the Molecular Libraries Small Molecule Repository (MLSMR).
NIH Chemical Genomics Center [NCGC]
NIH Molecular Libraries Probe Centers Network [MLPCN]
Assay Submitter (PI): Hee-Yong Kim, National Institute on Alcohol Abuse and Alcoholism
3 uL of Neuro2A cell suspension in DMEM containing 0.5% FBS and […] antibiotics mix was plated in a white solid bottom tissue culture-treated 1536-well plate (Greiner Bio-One, Monroe, NC) at 4,500 cells per well and incubated overnight at 37 deg C. 23 nL/well of compound solutions in DMSO was added with Pintool transfer (Kalypsis, San Diego, CA) at single […] final concentration. Then, the cells were stimulated with 1.5 uL of IGF (6 nM final concentration) and incubated at 37 deg C for 20 min. The reaction was terminated by the addition of 1.5 uL blocking reagent mixed with lysis buffer (1:25 correspondingly) provided with HTRF(R) Phospho Akt (Ser473) kit (Cisbio US, Bedford, MA), with following incubation for 50 min at ambient temperature. The detection HTRF conjugates from the kit were prepared according to the protocol, pre-mixed 1:1 prior to dispensing, and 2 uL/well was added with BioRAPTR FRD dispenser (Beckman Coulter). The assay plates were incubated for 24 hours at ambient temperature, and the HTRF fluorescence was measured using Envision plate reader (PerkinElmer) with excitation at 330nm, emission at 615nm (Eu(3)-Cryptate donor signal) and 665nm (d2 acceptor signal). The ratio of […] was calculated for each well.
Take `O=C(CN1C(=O)CCS(=O)(=O)c2ccccc21)NCc1ccc(F)cc1`: the activity change was 11.8%.

As to `Cc1cc(Cl)ccc1OCc1nc(-c2ccncc2)no1`, the activity change entry is “inactive”.

On to `CC(=O)C[C@@H]1OC[C@H](C)N1S(=O)(=O)c1ccc(C)cc1`, for which the activity change entry was “inactive”.

Take `O=C(C[C@H]1CC[C@@H](NC(=O)c2ccncc2)[C@@H](CO)O1)NCC1CC1`: the activity change result is “inactive”.

For `CC1CC(C)CN(CCCNC(=O)c2csc3c2CCCCC3)C1` (stereo unspecified), the activity change entry was “inactive”.

For `CC1(C(=O)Nc2ccc3c(c2)OCCO3)CN(S(C)(=O)=O)CC(=O)N1Cc1cccc(F)c1` (stereo unspecified), the activity change result was “inactive”.

Consider `Cc1cccc(C(=O)OC(C)CN2CCN(C)CC2)c1` (stereo unspecified), for which the activity change result was “inactive”.

In the case of `Cc1cccc(NC(=O)Cn2cc(C(=O)c3ccco3)c3ccccc32)c1`, the activity change was 11.5%.

Consider `COc1cc(OC)cc(/C(N)=N/O)c1`, for which the activity change entry was “inactive”.

For the compound `CC(C)CC1(C)NC(=O)N(CC(=O)Nc2ccc3c(c2)OCCO3)C1=O` (stereo unspecified), the activity change result is “inactive”.

For the compound `COc1ccc(-c2nc3ccccc3n2CCC(C)C)cc1OC`, the activity change is -7.53%.

Take `CCOc1ccc(N(CC(=O)NCc2ccc(OC)cc2)S(=O)(=O)c2c(C)noc2C)cc1`: the activity change was -134% (active).

With `CC(C)(Oc1ccc(Cl)cc1)C(=O)OCC(=O)NCCc1ccc(S(N)(=O)=O)cc1`, the activity change entry is “inactive”.

As for `CCCCCn1nnnc1-c1nc2cc3ccccc3cc2[nH]c1=O`, the activity change result is “inactive”.

Take `Cc1ccc2[nH]c(=O)c(COC(=O)c3ccccn3)cc2c1`: the activity change is -7.82%.

With `COC(=O)[C@]12CCCCC=C1N(Cc1ccc3c(c1)OCO3)C(=O)[C@H](CC(=O)NCc1cccs1)C2`, the activity change entry is “inactive”.

As to `C=CCNC(=O)CCCOc1cccc(C)c1`, the activity change was 3.56%.

Consider `O=C(COC(=O)Cc1ccc(Cl)cc1Cl)NCc1ccco1`, for which the activity change entry is “inactive”.

As to `Cc1ccc(Cc2nnc(SCC(=O)Nc3ccc(C)cc3C)[nH]c2=O)cc1`, the activity change result was “inactive”.

In the case of `CC1CCCCC1NC(=O)CCS(=O)(=O)c1cccc2nonc12` (stereo unspecified), the activity change is -123% (active).

In the case of `O=C(NCc1ccccc1Cl)c1csc2c1CCCCC2`, the activity change was -106% (active).

For the compound `C=CCNC(=O)CCCC(=O)NCC=C`, the activity change is -102% (active).

As for `CC(C)CN1C(=O)CN(S(C)(=O)=O)CC1(C)C(=O)NCc1ccccc1` (stereo unspecified), the activity change entry is “inactive”.

`O=C(C(=O)N1CCN(c2ccccc2)CC1)c1ccc2c(c1)OCO2`: the activity change entry is “inactive”.

As for `CN(C)c1ccc(Nc2c3c4c(cccc4n(C)c2=O)C(=O)c2ccccc2-3)cc1`, the activity change entry was “inactive”.

Turning to `Cc1ccc(S(=O)(=O)N2[C@@H](Cc3ccccc3)CO[C@H]2CC(=O)OCc2ccccc2)cc1`, the activity change entry is “inactive”.

As for `CCOC(=O)NN1C(=O)c2ccccc2NC1c1ccccc1O` (stereo unspecified), the activity change entry is “inactive”.

For the compound `N#Cc1nc(Cc2cccc3ccccc23)oc1NCc1ccc2c(c1)OCO2`, the activity change is -4.85%.

Take `Cc1ccc2c(c1)N(CC(=O)N(Cc1ccccn1)Cc1ccco1)C(=O)C(C(C)C)O2` (stereo unspecified): the activity change was 1.92%.

As to `COc1ccc(C)cc1NC(=O)CCS(=O)(=O)c1cccc2nonc12`, the activity change is 16.6%.

Regarding `CC1(C(=O)NCc2ccccc2)CN(S(C)(=O)=O)CC(=O)N1CC(F)(F)F` (stereo unspecified), the activity change result is “inactive”.

Regarding `Nc1nnc(SCn2nnc3ccccc3c2=O)s1`, the activity change entry is “inactive”.

Regarding `NC(=O)c1c(NC(=O)CSc2nnc(-c3ccco3)n2N)sc2c1CCCC2`, the activity change entry is “inactive”.

Turning to `COC(=O)[C@]12CCCCC=C1N(Cc1ccc(Cl)cc1Cl)C(=O)[C@H](CC(=O)NCc1cccc3ccccc13)C2`, the activity change result is “inactive”.

As to `COc1ccc(C(C(=O)NCc2ccccc2)n2c(=O)c(-c3ccccc3)nc3ccccc32)cc1` (stereo unspecified), the activity change entry was “inactive”.

Regarding `CCOC(=O)c1sc(NC(=O)CCN2CCOCC2)c(C(=O)OCC)c1C`, the activity change was -80.1% (active).

With `COc1ccc(OC)c(NC(=O)Cc2cccs2)c1`, the activity change entry was “inactive”.

Regarding `CC(C)OC(=O)CC(=O)CC(O)c1cccc([N+](=O)[O-])c1` (stereo unspecified), the activity change entry is “inactive”.

In the case of `Cc1cc(-c2ccccc2)nc(N2CCC(C(=O)NC34CC5CC(CC(C5)C3)C4)CC2)n1`, the activity change was -97.3% (active).

With `Cc1cc(NC(=O)CSc2nc(C(C)C)nc3sc4c(c23)CCC(C)C4)no1` (stereo unspecified), the activity change is -89.6% (active).

Regarding `CC1=NN(C(C)C)C(=O)C1`, the activity change was -118% (active).

Turning to `CC1(C(=O)NCc2ccccc2)CSCC(=O)N1CCCN1CCOCC1` (stereo unspecified), the activity change entry is “inactive”.

Regarding `CCOC(=O)c1cc2cc(C)ccc2[nH]1`, the activity change entry was “inactive”.

On to `COc1cc(OC)c(NS(=O)(=O)c2cn(C)cn2)cc1Cl`, for which the activity change entry was “inactive”.

On to `CC(C)(C)n1c(=O)[nH]c2c(c1=O)CCC2`, for which the activity change is -114% (active).

In the case of `Cc1cccc2nc(CNc3ccc(F)cc3)cn12`, the activity change is -128% (active).

In the case of `CCOC(=O)[C@]12CCCC=C1N(CCC1=CCCCC1)C(=O)[C@H](CC(=O)N1CCOCC1)C2`, the activity change result was “inactive”.

With `CCCCCNC(=O)C1C(=O)Nc2ccccc2C(=O)N1C(C)(C)C` (stereo unspecified), the activity change entry is “inactive”.

For `COc1ccc2ccccc2c1CNCc1ccccn1`, the activity change result was “inactive”.

With `Cc1cccc(NC(=O)C2CCCN(C(=O)Nc3ccc(F)cc3)C2)c1C` (stereo unspecified), the activity change result is “inactive”.

Turning to `C=Cc1ccc(C(=O)N2CCCC(CCC(=O)N3CCN(c4ccccn4)CC3)C2)cc1` (stereo unspecified), the activity change result is “inactive”.
